The text below walks through data of PubChem BioAssay (NCATS).

Molecules are shown by their SMILES. Inconclusive results are not listed. Values without a mark were called inactive. Active and inactive are the calls of the source. Unless noted, the call rests on the fitted dose curve; in most records, active means well fitted curve in the direction sought with a large enough effect; inconclusive means small, poorly fitted or top-dose-only effect, or another doubt; inactive means no such curve, though single readings can be large; an effect the other way counts as inactive or inconclusive.

Assay [1] deals with ATP-dependent 6-phosphofructokinase (Trypanosoma brucei brucei) (UniProt O15648). Nature of the assay: qHTS Assay to Find Inhibitors of T. brucei phosphofructokinase: hit validation (AID 492961).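 Further: luminescence reports ADP formed as PFK phosphorylates fructose-6-phosphate with ATP; on the % scale 0 is the no-effect control and ±100 the full control effect.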 The procedure, abridged: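 Measures ADP output of PFK (1.25 nM) at 0.1 mM ATP, 0.5 mM F6P, pH 8.0 TEA buffer with 5 mM MgCl2. No-enzyme wells define full inhibition; uninhibited enzyme wells define zero.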
Sequence of ATP-dependent 6-phosphofructokinase (Trypanosoma brucei brucei) (O15648 whole entry, looked up): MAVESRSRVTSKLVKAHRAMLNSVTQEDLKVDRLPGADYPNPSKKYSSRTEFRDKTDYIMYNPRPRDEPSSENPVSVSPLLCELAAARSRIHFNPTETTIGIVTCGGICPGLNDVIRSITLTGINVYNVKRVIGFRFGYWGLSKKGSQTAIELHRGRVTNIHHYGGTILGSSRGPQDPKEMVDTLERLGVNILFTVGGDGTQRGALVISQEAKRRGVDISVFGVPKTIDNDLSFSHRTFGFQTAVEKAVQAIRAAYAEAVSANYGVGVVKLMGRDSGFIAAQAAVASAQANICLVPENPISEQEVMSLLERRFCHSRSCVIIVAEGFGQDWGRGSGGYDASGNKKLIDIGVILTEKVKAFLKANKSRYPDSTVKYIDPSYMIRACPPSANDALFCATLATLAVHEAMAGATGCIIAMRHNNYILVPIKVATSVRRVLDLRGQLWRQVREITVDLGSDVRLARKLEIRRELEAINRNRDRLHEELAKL
(qHTS replaces the single test concentration by a dilution series.)

The target of assay [2] is Luciferin 4-monooxygenase (Photinus pyralis) (UniProt P08659). Nature of the assay: Biochemical firefly luciferase enzyme assay for NPC (AID 624030).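 Further: purified P. pyralis luciferase at 10 nM with luciferin and ATP substrate; 0% = DMSO and -100% = full luciferase inhibition by PTC124 control; nearly all actives have a fitted effect of over 70% in size.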 The procedure, abridged:
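Direct inhibition of firefly luciferase enzyme (10 nM final, 50 mM Tris Acetate) assessed by luminescence within 5 minutes. Percent activity scaled between DMSO and PTC124 positive control, with concentration-effect curves classified by fit quality and response.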

The nature of assay [3]: S16 Schwann cell PMP22 intronic element beta-lactamase assay (AID 624044; calls by dose curve;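 further: 0% = DMSO and -100% = potassium clavulanate positive control; nearly all actives have a fitted effect of over 15% in size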). Conditions: S16 rat Schwann cells, PMP22 element beta-lactamase FRET, 24 h; ratio activity, negative = inhibition: at 38.3 µM (top of the series). The procedure, abridged: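 Rat S16 Schwann cells with beta-Lac driven by a PMP22 intronic element, compound-treated 24 h at 37 °C. LiveBLAzer FRET B/G read: 460 nm normalized to potassium clavulanate vs DMSO; 535 nm FRET as viability; concentration-effect curves classified.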

The nature of assay [4]: qHTS profiling for inhibitors of Plasmodium falciparum proliferation (AID 504749). Further: nearly all actives have a fitted effect of over 60% in size. Further: potency means the concentration at half of the fitted maximal effect.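 On activity, negative = inhibition: 0% = DMSO vehicle and full inhibition = artemisinin control.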 Conditions: P. falciparum in erythrocytes, SYBR Green DNA, 72 h, at 28.7 µM (top of the series). Put shortly:
(§1)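 Infected RBCs, 0.3% parasitemia/2.5% Hct final; cpd 72 h, 37 C, 5% CO2; lysis buffer with saponin/triton/SYBR Green I, o/n RT dark; FI 485/535; norm. to artemisinin (0.29 uM) and DMSO.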

For another assay, the system named is CP185. The assay is described as above. Conditions: P. falciparum in erythrocytes, SYBR Green DNA, 72 h; series mostly up to 28.7 µM. The procedure, abridged: as §1
In the next assay the test system is CP192. The description is as above. Conditions: P. falciparum in erythrocytes, SYBR Green DNA, 72 h; series mostly up to 28.7 µM. Put shortly:
as §1

The next assay deals with CP211. The assay is described as above. Conditions: P. falciparum in erythrocytes, SYBR Green DNA, 72 h; series mostly up to 28.7 µM. Put shortly: as §1
A further assay has as its system CP238. Described as above. Conditions: P. falciparum in erythrocytes, SYBR Green DNA, 72 h; series mostly up to 28.7 µM. The procedure, abridged:
as §1

The test system of the next assay is CP262. The description is as above. Conditions: P. falciparum in erythrocytes, SYBR Green DNA, 72 h; series mostly up to 28.7 µM. Put shortly: as §1
For another assay, the system named is CP269. Described as above. Conditions: P. falciparum in erythrocytes, SYBR Green DNA, 72 h; series mostly up to 28.7 µM. The procedure, abridged:
as §1

For the next assay, the system named is CP286. Described as above. Conditions: P. falciparum in erythrocytes, SYBR Green DNA, 72 h; series mostly up to 28.7 µM. Put shortly: as §1
For another assay, the system named is CP305. The description is as above. Conditions: P. falciparum in erythrocytes, SYBR Green DNA, 72 h; series mostly up to 28.7 µM. Put shortly:
as §1

The test system of the next assay is CP315. Described as above. Conditions: P. falciparum in erythrocytes, SYBR Green DNA, 72 h; series mostly up to 28.7 µM. Put shortly:
as §1

The next assay relates to CP325. The assay is described as above. Conditions: P. falciparum in erythrocytes, SYBR Green DNA, 72 h; series mostly up to 28.7 µM. The procedure, abridged: as §1
For another assay, the system named is Dd2. The assay is described as above. Conditions: P. falciparum in erythrocytes, SYBR Green DNA, 72 h; series mostly up to 28.7 µM. Put shortly:
as §1

The next assay deals with FAB9. The assay is described as above. Conditions: P. falciparum in erythrocytes, SYBR Green DNA, 72 h; series mostly up to 28.7 µM. The procedure, abridged:
as §1

In the next assay the test system is HB3. The description is as above. Conditions: P. falciparum in erythrocytes, SYBR Green DNA, 72 h; series mostly up to 28.7 µM. Put shortly: as §1
The subject of another assay is JCK. The assay is described as above. Conditions: P. falciparum in erythrocytes, SYBR Green DNA, 72 h; series mostly up to 28.7 µM. Put shortly:
as §1

A further assay deals with N140. The description is as above. Conditions: P. falciparum in erythrocytes, SYBR Green DNA, 72 h; series mostly up to 28.7 µM. The procedure, abridged:
as §1

The test system of a further assay is PC49. The assay is described as above. Conditions: P. falciparum in erythrocytes, SYBR Green DNA, 72 h; series mostly up to 28.7 µM. Put shortly:
as §1

Sequence of Luciferin 4-monooxygenase (Photinus pyralis) (P08659 whole entry, looked up): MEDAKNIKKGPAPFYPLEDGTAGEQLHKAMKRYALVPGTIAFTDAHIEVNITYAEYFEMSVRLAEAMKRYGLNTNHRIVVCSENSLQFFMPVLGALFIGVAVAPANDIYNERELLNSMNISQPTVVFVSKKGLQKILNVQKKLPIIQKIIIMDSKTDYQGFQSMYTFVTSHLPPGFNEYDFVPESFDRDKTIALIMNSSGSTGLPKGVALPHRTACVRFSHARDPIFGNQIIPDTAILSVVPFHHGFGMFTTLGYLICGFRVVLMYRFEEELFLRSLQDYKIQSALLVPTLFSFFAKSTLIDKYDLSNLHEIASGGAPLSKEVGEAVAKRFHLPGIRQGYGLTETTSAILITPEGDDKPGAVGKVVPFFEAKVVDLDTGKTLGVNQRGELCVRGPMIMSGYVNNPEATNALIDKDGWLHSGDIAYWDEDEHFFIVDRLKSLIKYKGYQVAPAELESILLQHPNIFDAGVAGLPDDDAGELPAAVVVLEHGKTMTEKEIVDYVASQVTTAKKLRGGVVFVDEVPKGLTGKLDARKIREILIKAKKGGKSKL

With `O=C(O)C[CH2][Ge](=[O])[O][Ge](=[O])[CH2]CC(=O)O`, the Potency result (in assay [1]; in assay [2]; in assay [3]; in the assay on CP185; in the assay on CP192; in the assay with CP211) was “inactive” each time. Besides, the Potency entry in the assay with CP238, in the assay with CP262, in the assay on CP269, in the assay with CP286, in the assay on CP305 and in the assay with CP315 was “inactive” throughout. Further, the Potency entry with CP325, with Dd2, with FAB9, with HB3, with JCK and in the assay on N140 was “inactive” in each case. Further, in the assay with PC49, the Potency result was “inactive”. Further, the activity, negative = inhibition in assay [4] (parasite line A) is 10.2%.
Regarding `CCCSS/C(CCO)=C(/C)N(C=O)Cc1cnc(C)nc1N`, the Potency entry (in [1]; in assay [2]; with CP185; in the assay on CP192; with CP211; in the assay with CP238) was “inactive” in each case. Besides, the Potency result in the assay with CP262, in the assay on CP269, in the assay on CP286, with CP305, with CP315 and with CP325 was “inactive” each time. The Potency entry in the assay with Dd2, with FAB9, with HB3, with JCK, in the assay on N140 and in the assay on PC49 was “inactive” throughout. The activity, negative = inhibition was -20.8% in assay [4] (parasite line A) and -22.2% in [4] (parasite line B).
Turning to `CC1CCC(O)C/C1=C\C=C1/CCCC2(C)C1CCC2C(C)/C=C/C(C)C(C)C` (configuration not stated), the Potency entry (in [1]; in [2]; with CP185; with CP192; with CP211; in the assay on CP238) was “inactive” throughout. The Potency entry with CP262, in the assay with CP269, in the assay with CP286, with CP305, in the assay on CP315 and with CP325 was “inactive” in each case. The Potency result in the assay with Dd2, with FAB9, in the assay with HB3, with JCK and in the assay with PC49 was “inactive” throughout. The values for the activity, negative = inhibition in assay [4] (parasite line A) and in assay [4] (parasite line B) were -1.73% and -28.9%, respectively.
`Oc1cc2cc(CCN3CCN(c4nsc5ccccc45)CC3)c(Cl)cc2[nH]1`: the Potency entry (in [1]; in assay [2]; in assay [3]; in the assay on CP185; in the assay with CP192; in the assay on CP211) was “inactive” throughout. The Potency result with CP238, in the assay on CP262, with CP269, in the assay on CP305, with CP315 and in the assay with CP325 was “inactive” in each case. Also, the Potency entry with Dd2, in the assay with FAB9, in the assay on JCK and with PC49 was “inactive” in each case. Also, the activity, negative = inhibition in assay [4] (parasite line B) is -29.2%.
Regarding `C=CCN1CC(C(=O)N(CCCN(C)C)C(=O)NCC)CC2c3cccc4[nH]cc(c34)CC21` (configuration not stated), the Potency result (in assay [1]; in [2]; in [3]; in the assay with CP185; with CP192; with CP211) was “inactive” in each case. Besides, the Potency entry in the assay with CP238, in the assay on CP262, with CP269, in the assay with CP305, in the assay with CP315 and in the assay on CP325 was “inactive” each time. In addition, the Potency entry in the assay with FAB9, in the assay on HB3, in the assay on JCK and in the assay with PC49 was “inactive” in each case. In assay [4] (parasite line B), the activity, negative = inhibition is -28.9%. Also, the Potency was 12.6 µM (active) with CP286 and 8.91 µM (active) in the assay on Dd2.
As for `C=C1CCC(O)C/C1=C/C=C1\CCC[C@]2(C)[C@@H]([C@H](C)/C=C/[C@H](C)C(C)C)CC[C@@H]12` (some centres not stated), the Potency entry (in assay [1]; in assay [2]; in [3]; with CP192; in the assay with CP211; with CP238) was “inactive” each time. Moreover, the Potency result in the assay on CP262, with CP269, in the assay with CP286, in the assay with CP305, in the assay on CP315 and in the assay with CP325 was “inactive” in each case. Besides, the Potency result with FAB9 is “inactive”. Also, in the assay on JCK, the Potency was 0.708 µM (active).
Regarding `COC(=O)C1[C@@H](OC)C(OC(=O)COc2ccc(OC)cc2)C[C@@H]2CN3CCc4c([nH]c5cc(OC)ccc45)[C@H]3C[C@H]12` (some centres not stated), the Potency entry (in [1]; in assay [2]; in [3]; in the assay with CP192; with CP211; in the assay on CP262) was “inactive” throughout. Besides, the Potency entry in the assay on CP315, with CP325, with JCK and in the assay with PC49 was “inactive” in each case. The Potency was 11.2 µM (active) in the assay with CP286, 10 µM (active) with Dd2, 12.6 µM (active) in the assay with HB3 and 11.2 µM (active) in the assay on N140.
Regarding `C=C1CC[C@H](O)C/C1=C/C=C1\CCC[C@]2(C)[C@@H]([C@H](C)CC[C@@H](O)C(C)(C)O)CC[C@@H]12`, the Potency entry (in assay [1]; in [2]; in assay [3]; with CP192; with CP211; in the assay on CP262) was “inactive” in each case. In addition, the Potency result in the assay on CP269, with CP286, in the assay with CP305, in the assay on CP315, with CP325 and in the assay on FAB9 was “inactive” each time. In the assay on PC49, the Potency result was “inactive”. Besides, in the assay on N140, the Potency was 8.91 µM (active).
